The text below walks through data of PMC7862700, “An all-to-all approach to the identification of sequence-specific readers for epigenetic DNA modifications on cytosine”.

Assay in all cases: DAPPL (digital affinity profiling via proximity ligation, sequencing); 10 mM Tris-HCl pH 7.5, 50 mM NaCl, 1 mM DTT, 4% glycerol, room temperature, 30 min; GST-TFs on glutathione beads, 16-mer random dsDNA library, 0.1% formaldehyde crosslink after washing; high values mean tight binding
One test has as its target T1, FEV (Homo sapiens, UniProt Q99581 1-238).
T1 sequence: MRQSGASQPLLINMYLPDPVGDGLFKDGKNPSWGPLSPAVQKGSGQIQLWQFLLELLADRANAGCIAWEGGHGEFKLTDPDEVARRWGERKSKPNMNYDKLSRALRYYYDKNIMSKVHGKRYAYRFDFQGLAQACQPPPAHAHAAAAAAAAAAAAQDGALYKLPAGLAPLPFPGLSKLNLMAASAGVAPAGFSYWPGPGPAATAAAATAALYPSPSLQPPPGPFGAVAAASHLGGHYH
To be noted: protein: recombinant; tags: N-terminal GST; dsDNA, one strand shown. Put shortly:
(§1)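 Binding signal is given per hexamer as its read frequency for a factor divided by its frequency in the tag-only sample. GST-fused human transcription factors were expressed in yeast, captured on glutathione beads, barcoded with DNA and pooled with that sample, then incubated with 200 nmole of a 16-mer random double-stranded DNA library in Tris/NaCl/DTT/glycerol buffer for 30 min at room temperature. The pools were then washed, crosslinked, proximity-ligated, amplified by PCR and sequenced on an Illumina NextSeq500.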

The next test addresses ETV5 (Homo sapiens, UniProt P41161 1-510). To be noted: protein: recombinant; tags: N-terminal GST; dsDNA, one strand shown. The method in brief: as §1
For a further test, the target named is HSF1 (Homo sapiens, UniProt Q00613 1-529). To be noted: protein: recombinant; tags: N-terminal GST; chain copies: 3; dsDNA, one strand shown. The method in brief:
as §1

For the next test, the target named is T2, SPIC (Homo sapiens, UniProt Q8N5J4 1-248).
T2 sequence: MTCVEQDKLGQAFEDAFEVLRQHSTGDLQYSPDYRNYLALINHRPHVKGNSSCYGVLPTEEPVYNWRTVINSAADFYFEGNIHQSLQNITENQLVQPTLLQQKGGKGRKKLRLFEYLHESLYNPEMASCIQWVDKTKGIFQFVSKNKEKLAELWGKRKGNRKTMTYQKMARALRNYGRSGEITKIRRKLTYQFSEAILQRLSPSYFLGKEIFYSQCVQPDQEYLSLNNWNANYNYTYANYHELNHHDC
To be noted: protein: recombinant; tags: N-terminal GST; dsDNA, one strand shown. The method in brief:
as §1

The target of the next test is ELF4 (Homo sapiens, UniProt Q99607 1-663). To be noted: protein: recombinant; tags: N-terminal GST; dsDNA, one strand shown. The method in brief:
as §1

For the next test, the target named is T3, ELK4 (Homo sapiens, UniProt P28324-2 1-405).
T3 sequence: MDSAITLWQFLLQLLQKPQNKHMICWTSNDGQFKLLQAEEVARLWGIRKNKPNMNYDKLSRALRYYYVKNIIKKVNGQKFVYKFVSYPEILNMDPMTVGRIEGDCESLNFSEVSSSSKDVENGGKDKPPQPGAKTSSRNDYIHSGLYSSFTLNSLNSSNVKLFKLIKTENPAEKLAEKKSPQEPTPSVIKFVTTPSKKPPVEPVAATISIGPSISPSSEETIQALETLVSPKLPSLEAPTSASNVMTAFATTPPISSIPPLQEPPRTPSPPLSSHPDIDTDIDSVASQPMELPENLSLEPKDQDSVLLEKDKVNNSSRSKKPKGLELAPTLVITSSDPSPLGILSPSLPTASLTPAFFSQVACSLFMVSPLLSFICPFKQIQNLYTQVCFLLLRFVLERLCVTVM
The note with it: protein: recombinant; tags: N-terminal GST; dsDNA, one strand shown. The method in brief:
as §1

The target in another test is T4, ETV2 (Homo sapiens, UniProt O00321 1-342).
T4 sequence: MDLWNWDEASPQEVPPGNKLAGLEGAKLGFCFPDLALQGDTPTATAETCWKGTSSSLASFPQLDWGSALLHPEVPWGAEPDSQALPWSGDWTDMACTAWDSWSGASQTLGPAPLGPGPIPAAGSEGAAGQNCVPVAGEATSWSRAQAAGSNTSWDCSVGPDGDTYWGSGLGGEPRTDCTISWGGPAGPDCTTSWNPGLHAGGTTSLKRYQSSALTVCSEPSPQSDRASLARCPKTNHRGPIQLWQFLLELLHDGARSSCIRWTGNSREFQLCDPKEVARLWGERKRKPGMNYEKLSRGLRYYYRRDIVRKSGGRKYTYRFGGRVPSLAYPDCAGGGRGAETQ
To be noted: protein: recombinant; tags: N-terminal GST; dsDNA, one strand shown. The method in brief: as §1

The target of another test is T5, ELF3 (Homo sapiens, UniProt P78545 1-371).
T5 sequence: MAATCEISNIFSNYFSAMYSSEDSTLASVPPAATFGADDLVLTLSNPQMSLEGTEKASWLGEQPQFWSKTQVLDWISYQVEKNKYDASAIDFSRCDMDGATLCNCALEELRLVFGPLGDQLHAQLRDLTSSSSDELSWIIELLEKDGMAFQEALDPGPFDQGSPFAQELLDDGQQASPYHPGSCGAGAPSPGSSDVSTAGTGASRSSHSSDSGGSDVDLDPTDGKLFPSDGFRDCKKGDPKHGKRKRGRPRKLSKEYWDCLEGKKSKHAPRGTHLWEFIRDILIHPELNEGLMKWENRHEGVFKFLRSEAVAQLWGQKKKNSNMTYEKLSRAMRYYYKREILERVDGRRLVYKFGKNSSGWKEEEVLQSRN
The note with it: protein: recombinant; tags: N-terminal GST; dsDNA, one strand shown. Put shortly:
as §1

Another test concerns the target CRX (Homo sapiens, UniProt O43186 1-299). The note with it: protein: recombinant; tags: N-terminal GST; dsDNA, one strand shown. Put shortly:
as §1

For a further test, the target named is ETV1 (Homo sapiens, UniProt P50549 1-477). To be noted: protein: recombinant; tags: N-terminal GST; dsDNA, one strand shown. The method in brief:
as §1

The target of a further test is T6, ERF (Homo sapiens, UniProt P50548 1-548).
T6 sequence: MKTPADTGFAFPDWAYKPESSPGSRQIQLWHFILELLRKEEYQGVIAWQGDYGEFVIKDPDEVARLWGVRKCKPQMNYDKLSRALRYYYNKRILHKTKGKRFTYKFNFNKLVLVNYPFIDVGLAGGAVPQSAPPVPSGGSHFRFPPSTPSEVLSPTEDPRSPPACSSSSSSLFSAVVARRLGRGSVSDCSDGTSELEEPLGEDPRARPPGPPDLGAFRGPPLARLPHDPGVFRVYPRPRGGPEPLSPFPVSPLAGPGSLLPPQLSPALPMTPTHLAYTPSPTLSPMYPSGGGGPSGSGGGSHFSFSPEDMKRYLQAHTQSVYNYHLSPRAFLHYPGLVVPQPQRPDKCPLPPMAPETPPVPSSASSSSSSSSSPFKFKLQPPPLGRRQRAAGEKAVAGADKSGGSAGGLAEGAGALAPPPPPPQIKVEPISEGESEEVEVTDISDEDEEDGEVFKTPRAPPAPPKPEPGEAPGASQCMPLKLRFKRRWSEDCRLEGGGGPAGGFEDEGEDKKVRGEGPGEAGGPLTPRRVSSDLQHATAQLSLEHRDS
The note with it: protein: recombinant; tags: N-terminal GST; dsDNA, one strand shown. The method in brief:
as §1

Another test addresses T7, ETV3L (Homo sapiens, UniProt Q6ZN32 1-361).
T7 sequence: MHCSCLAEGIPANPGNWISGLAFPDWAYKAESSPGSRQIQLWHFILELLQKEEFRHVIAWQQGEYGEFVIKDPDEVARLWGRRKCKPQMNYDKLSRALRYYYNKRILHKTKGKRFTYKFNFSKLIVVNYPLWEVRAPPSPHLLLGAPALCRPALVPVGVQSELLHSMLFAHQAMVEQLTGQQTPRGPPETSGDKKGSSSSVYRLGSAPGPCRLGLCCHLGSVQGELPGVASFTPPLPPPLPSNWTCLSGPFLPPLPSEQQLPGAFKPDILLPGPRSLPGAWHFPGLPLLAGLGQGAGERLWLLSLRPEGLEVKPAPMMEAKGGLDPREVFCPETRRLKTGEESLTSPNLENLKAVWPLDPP
The note with it: protein: recombinant; tags: N-terminal GST; dsDNA, one strand shown. Put shortly: as §1

The next test has as its target T8, ETS2 (Homo sapiens, UniProt P15036 1-469).
T8 sequence: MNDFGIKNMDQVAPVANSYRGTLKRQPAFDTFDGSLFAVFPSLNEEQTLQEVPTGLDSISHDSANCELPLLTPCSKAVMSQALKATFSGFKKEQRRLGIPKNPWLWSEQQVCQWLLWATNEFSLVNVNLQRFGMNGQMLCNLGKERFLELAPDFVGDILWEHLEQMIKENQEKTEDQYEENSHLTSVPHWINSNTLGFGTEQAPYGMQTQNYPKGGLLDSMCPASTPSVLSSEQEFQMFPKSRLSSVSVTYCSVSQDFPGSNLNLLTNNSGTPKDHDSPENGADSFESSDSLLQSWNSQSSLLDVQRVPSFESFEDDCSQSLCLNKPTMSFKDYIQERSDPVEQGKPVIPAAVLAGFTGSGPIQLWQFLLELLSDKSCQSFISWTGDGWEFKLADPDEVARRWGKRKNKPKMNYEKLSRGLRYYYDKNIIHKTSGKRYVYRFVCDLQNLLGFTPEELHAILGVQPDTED
To be noted: protein: recombinant; tags: N-terminal GST; dsDNA, one strand shown. Put shortly: as §1

The target in the next test is T9, SPDEF (Homo sapiens, UniProt O95238 1-335).
T9 sequence: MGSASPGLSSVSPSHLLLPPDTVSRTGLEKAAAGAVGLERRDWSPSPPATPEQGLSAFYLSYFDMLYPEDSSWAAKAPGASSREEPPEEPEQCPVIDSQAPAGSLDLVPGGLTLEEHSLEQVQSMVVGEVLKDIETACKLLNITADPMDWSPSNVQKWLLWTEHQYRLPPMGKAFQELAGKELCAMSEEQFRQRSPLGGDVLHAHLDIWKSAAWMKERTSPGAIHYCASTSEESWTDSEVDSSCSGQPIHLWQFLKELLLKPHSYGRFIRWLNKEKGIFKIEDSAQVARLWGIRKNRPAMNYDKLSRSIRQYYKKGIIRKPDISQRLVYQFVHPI
To be noted: protein: recombinant; tags: N-terminal GST; dsDNA, one strand shown. The method in brief: as §1

A further test addresses T10, ETV7 (Homo sapiens, UniProt Q9Y603 1-341).
T10 sequence: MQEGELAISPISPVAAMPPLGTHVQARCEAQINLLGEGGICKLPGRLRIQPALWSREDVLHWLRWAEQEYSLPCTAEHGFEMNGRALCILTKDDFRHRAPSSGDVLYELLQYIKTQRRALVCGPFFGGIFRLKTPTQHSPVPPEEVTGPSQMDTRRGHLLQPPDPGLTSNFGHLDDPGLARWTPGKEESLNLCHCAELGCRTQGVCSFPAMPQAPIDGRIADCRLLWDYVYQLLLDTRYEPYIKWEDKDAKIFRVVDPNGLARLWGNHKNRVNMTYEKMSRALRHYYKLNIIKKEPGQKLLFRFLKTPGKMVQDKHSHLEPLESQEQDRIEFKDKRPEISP
The note with it: protein: recombinant; tags: N-terminal GST; dsDNA, one strand shown. The method in brief: as §1

Another test has as its target T11, ELF5 (Homo sapiens, UniProt Q9UKW6-2 1-255).
T11 sequence: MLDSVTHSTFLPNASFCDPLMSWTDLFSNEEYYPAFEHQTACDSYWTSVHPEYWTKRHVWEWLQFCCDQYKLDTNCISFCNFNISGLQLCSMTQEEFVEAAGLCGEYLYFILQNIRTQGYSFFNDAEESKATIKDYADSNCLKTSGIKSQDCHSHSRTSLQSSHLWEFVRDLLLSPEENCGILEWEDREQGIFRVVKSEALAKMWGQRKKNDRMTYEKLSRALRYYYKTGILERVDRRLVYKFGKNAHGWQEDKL
The note with it: protein: recombinant; tags: N-terminal GST; dsDNA, one strand shown. The method in brief:
as §1

The target of the next test is T12, ETV3 (Homo sapiens, UniProt P41162-2 1-143).
T12 sequence: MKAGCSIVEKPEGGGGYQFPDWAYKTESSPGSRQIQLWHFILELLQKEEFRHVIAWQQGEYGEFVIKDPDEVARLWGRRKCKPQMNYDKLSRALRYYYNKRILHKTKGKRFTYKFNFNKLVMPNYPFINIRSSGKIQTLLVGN
To be noted: protein: recombinant; tags: N-terminal GST; dsDNA, one strand shown. The method in brief: as §1

Another test addresses ETV6 (Homo sapiens, UniProt P41212 1-452). The note with it: protein: recombinant; tags: N-terminal GST; dsDNA, one strand shown. The method in brief: as §1

Chain of CRX (O43186 whole entry): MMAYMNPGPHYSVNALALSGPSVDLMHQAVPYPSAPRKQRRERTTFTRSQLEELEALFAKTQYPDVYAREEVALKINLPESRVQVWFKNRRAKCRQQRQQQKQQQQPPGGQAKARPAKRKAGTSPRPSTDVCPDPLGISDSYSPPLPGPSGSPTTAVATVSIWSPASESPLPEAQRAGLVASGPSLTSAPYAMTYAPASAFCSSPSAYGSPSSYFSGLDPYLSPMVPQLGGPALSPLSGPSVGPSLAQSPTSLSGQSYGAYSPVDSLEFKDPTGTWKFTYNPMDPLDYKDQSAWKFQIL
Chain of ETV5 (P41161 whole entry): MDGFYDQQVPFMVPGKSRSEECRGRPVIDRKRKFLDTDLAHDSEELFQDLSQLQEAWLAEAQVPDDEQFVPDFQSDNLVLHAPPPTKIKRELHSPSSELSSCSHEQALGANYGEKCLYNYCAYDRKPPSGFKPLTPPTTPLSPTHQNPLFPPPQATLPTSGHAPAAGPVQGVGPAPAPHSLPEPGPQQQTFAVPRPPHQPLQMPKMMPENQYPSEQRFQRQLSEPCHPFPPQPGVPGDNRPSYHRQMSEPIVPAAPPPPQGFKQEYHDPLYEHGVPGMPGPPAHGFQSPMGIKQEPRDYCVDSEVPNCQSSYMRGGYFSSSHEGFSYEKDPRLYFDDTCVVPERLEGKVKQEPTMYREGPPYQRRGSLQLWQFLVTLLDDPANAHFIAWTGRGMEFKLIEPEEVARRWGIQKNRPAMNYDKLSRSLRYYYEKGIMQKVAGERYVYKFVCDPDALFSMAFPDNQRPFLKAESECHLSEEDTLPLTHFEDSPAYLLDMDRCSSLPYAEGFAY
Chain of ETV1 (P50549 whole entry): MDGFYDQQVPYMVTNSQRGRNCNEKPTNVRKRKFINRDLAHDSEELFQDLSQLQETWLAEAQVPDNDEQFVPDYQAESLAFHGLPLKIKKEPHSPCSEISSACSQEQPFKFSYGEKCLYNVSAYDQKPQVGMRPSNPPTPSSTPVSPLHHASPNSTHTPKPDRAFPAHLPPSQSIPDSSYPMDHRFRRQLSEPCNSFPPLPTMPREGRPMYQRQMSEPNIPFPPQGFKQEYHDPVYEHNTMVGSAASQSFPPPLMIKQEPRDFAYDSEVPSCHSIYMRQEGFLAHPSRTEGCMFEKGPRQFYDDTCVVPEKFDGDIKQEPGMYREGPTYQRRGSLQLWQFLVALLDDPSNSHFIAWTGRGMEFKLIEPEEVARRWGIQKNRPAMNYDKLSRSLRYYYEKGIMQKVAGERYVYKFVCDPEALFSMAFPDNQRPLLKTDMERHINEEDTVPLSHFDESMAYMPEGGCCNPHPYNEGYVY
Chain of ELF4 (Q99607 whole entry): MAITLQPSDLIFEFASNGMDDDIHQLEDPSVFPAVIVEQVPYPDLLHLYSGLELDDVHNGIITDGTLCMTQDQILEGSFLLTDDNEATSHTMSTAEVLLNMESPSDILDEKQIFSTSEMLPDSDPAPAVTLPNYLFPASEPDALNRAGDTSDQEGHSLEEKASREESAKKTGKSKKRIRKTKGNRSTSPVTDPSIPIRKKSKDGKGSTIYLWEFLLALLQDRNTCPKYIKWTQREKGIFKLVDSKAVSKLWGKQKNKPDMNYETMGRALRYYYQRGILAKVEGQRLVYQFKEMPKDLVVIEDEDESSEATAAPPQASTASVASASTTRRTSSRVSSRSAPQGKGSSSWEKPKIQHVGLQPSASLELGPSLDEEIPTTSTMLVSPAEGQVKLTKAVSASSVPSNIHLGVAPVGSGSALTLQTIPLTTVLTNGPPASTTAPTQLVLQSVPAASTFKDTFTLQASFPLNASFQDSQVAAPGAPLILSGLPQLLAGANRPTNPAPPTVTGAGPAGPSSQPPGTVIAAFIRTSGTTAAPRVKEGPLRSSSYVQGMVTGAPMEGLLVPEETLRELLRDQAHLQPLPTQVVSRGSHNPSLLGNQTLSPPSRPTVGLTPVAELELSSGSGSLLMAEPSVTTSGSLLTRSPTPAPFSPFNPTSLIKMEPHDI
Chain of ETV6 (P41212 whole entry): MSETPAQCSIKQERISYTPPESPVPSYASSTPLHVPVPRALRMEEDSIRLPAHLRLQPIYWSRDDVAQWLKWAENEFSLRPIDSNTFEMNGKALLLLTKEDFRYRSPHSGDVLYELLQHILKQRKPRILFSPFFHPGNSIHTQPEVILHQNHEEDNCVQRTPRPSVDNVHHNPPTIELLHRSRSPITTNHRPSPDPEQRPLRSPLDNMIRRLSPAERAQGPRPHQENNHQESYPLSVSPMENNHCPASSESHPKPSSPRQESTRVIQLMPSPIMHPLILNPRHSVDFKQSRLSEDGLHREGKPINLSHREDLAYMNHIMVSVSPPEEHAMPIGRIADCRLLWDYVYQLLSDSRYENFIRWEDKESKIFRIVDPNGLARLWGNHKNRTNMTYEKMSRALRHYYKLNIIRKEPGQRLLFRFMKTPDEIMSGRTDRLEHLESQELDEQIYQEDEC
Chain of HSF1 (Q00613 whole entry): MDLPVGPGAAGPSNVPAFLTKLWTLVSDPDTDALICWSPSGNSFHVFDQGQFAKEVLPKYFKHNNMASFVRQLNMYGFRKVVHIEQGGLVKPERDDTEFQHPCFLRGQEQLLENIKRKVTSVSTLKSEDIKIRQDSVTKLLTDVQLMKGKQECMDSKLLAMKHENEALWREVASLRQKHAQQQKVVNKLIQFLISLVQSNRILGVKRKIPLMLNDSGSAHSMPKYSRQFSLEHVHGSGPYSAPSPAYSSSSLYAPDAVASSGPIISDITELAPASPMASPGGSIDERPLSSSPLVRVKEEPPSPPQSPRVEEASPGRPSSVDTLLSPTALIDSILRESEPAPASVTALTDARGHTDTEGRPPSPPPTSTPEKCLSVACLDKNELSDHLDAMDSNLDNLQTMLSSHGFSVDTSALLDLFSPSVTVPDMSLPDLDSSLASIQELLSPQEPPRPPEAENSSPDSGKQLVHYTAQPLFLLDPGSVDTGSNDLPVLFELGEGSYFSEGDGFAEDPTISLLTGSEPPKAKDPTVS

For AAATGA, the binding signal with FEV is 1.26 fold enrichment (6-mer frequency, TF over GST control); in the test with ETV5, 1.32 fold enrichment (6-mer frequency, TF over GST control); with HSF1, 1.12 fold enrichment (6-mer frequency, TF over GST control); with SPIC it was 1.54 fold enrichment (6-mer frequency, TF over GST control); with ELF4 it was 1.29 fold enrichment (6-mer frequency, TF over GST control); with ELK4, 1.29 fold enrichment (6-mer frequency, TF over GST control). In addition, the binding signal in the test with ETV2 is 1.36 fold enrichment (6-mer frequency, TF over GST control); with ELF3 it was 1.41 fold enrichment (6-mer frequency, TF over GST control); with CRX it was 1.16 fold enrichment (6-mer frequency, TF over GST control); with ETV1, 1.29 fold enrichment (6-mer frequency, TF over GST control); with ERF, 1.42 fold enrichment (6-mer frequency, TF over GST control); with ETV3L, 1.29 fold enrichment (6-mer frequency, TF over GST control). The binding signal with ETS2 was 1.29 fold enrichment (6-mer frequency, TF over GST control); with SPDEF it was 1.18 fold enrichment (6-mer frequency, TF over GST control); in the test with ETV7 it was 1.42 fold enrichment (6-mer frequency, TF over GST control); with ELF5, 1.25 fold enrichment (6-mer frequency, TF over GST control); in the test with ETV3, 1.43 fold enrichment (6-mer frequency, TF over GST control); in the test with ETV6, 1.47 fold enrichment (6-mer frequency, TF over GST control).
